MEKK3 PB1 HTS: raises or lowers MEK5 binding to the human MEKK3 PB1 domain; bead-based flow cytometry, Alexa488-MEK5 binding to MEKK3; actives lie on both sides; 0 = blocked by unlabeled MEK5, 100 = vehicle; hit rate 1.4% among 290,000; AID 1529; Q99759; binding response (% of control), % at 10 µM;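 active = binding response more than 3 SD above or below the average of its plate-row segment, actives on both sides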;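 also: Alexa488 bead fluorescence after subtracting the streptavidin-only scavenger bead signal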
Target sequence (Q99759 whole entry, looked up, the tested form may be a part): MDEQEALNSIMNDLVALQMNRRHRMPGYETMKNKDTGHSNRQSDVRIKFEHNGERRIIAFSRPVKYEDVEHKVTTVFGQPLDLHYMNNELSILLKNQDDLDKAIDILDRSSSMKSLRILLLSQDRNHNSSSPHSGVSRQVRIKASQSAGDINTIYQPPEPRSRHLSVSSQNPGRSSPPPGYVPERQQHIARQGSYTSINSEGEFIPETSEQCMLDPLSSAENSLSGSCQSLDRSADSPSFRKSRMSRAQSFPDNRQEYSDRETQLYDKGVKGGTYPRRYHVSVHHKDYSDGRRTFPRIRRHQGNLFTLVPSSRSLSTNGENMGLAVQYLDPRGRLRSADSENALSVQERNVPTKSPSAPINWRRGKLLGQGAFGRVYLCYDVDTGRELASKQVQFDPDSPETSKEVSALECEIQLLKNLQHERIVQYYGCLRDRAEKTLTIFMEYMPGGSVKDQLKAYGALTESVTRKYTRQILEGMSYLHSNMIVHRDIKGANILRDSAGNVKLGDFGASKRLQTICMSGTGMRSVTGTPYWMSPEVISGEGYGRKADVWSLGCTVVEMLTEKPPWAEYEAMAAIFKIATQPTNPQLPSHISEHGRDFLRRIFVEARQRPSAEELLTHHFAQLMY
MEKK2wt PB1 HTS: raises or lowers MEK5 binding to wildtype human MEKK2 PB1 domain | Q9Y2U5 | bead flow cytometry, Alexa488-MEK5 binding to MEKK2 WT; actives lie on both sides | binding response (% of control), % at 10 µM | hit rate 1.1% among 290,000; in the data active = binding response below about 67% or above about 130%
MEKK2 mut-MEK5: signal of MEK5 binding to mutant human MEKK2 PB1 domain; bead flow cytometry, Alexa488-MEK5 binding to MEKK2 mutant; percent response, % at 10 µM; hit rate 0.35% among 290,000; in the data active = percent response above about 24%, passing the limit was not always enough
GRK2 inh: blocks RNA aptamer binding to human GRK2; bead flow cytometry, FAM-aptamer displacement from GRK2; AID 488847; hit rate 0.59% among 330,000; inhibition of aptamer binding, % at 10 µM;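 active = inhibition of aptamer binding above 40%, roughly 3 SD of noise, on plates passing a quality check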;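 also: median bead fluorescence of bound FAM aptamer so fluorescent compounds give negative values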
GRK2 CP1: confirmation of human GRK2 inhibitors displacing RNA aptamer | shares compounds with GRK2 inh | bead-bound GRK2, FAM-aptamer displacement, flow cytometry | aptamer displacement, % at 10 µM | hit rate 4% among 2,000 | AID 504451;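 active = aptamer displacement above 40%, near three times the noise of non-fluorescent compounds, on plates passing quality checks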;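 also: negative values mostly reflect intrinsic compound fluorescence rather than true enhancement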
Aptamer quench 1: counter-screen for GRK2 aptamer inhibitors: fluorescent aptamer quenchers; shares compounds with GRK2 inh; Fluorescent RNA aptamer beads, quenching, flow cytometry; active compounds read high; fluorescence change (kMESF span), kMESF (concentration not given with the values); 110 tested, under 10 active; AID 504521;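 active = compounds whose bead fluorescence drops by more than 37 kMESF across the dose range, marking them as dye quenchers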
FAM quench CP1: quenches fluorescent RNA aptamer, GRK2 hit artifact. fluorescence response (% of DMSO), % at 10 µM. AID 504580. Carboxyfluorescein RNA aptamer on beads, flow cytometry quenching; active compounds read low. shares compounds with GRK2 inh. 2,000 tested, under 10 active;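 active = compounds that quench the bead-bound fluorescent RNA probe, cutting fluorescence to under half of the solvent control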;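 also: counterscreen run without GRK2 so only probe quenching by compound is measured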
GRK2 CP2: confirmation of human GRK2 inhibitors binding RNA aptamer site | shares compounds with GRK2 inh | bead-bound GRK2, FAM-aptamer displacement, flow cytometry | inhibition of aptamer binding, % at 10 µM | 360 tested, under 10 active | AID 504782;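 active = inhibition of aptamer binding above 40%, about triple the noise seen with nonglowing compounds, on plates passing quality control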;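 also: negative values mostly come from compounds that fluoresce themselves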
FAM quench SP: quenches fluorescent RNA aptamer, GRK2 hit artifact | shares compounds with GRK2 inh | carboxyfluorescein RNA aptamer beads, flow cytometry quenching; active compounds read low | fluorescence response vs DMSO, % at 10 µM | 360 tested, under 10 active | AID 588494;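 active = response vs DMSO under 50%, meaning signal dropped by over half, treated as fluorescence quencher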;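 also: labelled aptamer on streptavidin beads without GRK2 as a quench counter-screen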
A number is an active result; 0 = inactive; - = not tested or not shown. An excerpt weighted towards active compounds, which were near 2.5% of everything screened.

SMILES | MEKK3 PB1 HTS | MEKK2wt PB1 HTS | MEKK2 mut-MEK5 | GRK2 inh | GRK2 CP1 | FAM quench CP1 | others
Cc1ccnc(NC(=O)CCC(=O)N(CC(=O)NCc2ccc(F)cc2)c2ccc(F)cc2)c1 | 0 | 0 | 0 | 0 | - | -
Cc1ccc(NC(=O)COc2ccccc2)c(NC(=O)c2ccco2)c1 | 0 | 0 | 0 | 0 | - | -
O=C1CC(=O)N(Cc2ccco2)C(=S)N1 | 0 | 0 | 0 | 68 | 0 | 0
NNC(=O)CC1NCCN(Cc2ccccc2)C1=O (stereo not drawn) | 0 | 0 | 0 | 0 | - | -
O=C(COC(=O)/C=C/c1ccco1)Nc1cc(S(=O)(=O)N2CCOCC2)ccc1Cl | - | - | - | 59 | 0 | 0
O=C(c1cc(-c2ccncc2)nc2ccc(Br)cc12)N1CCN(c2ccccn2)CC1 | 0 | 0 | 0 | 93 | 0 | 0
COc1ccc(C(=O)CCC(=O)N2CCN(c3cc(C)ccc3C)CC2)cc1 | 0 | 0 | 0 | 87 | 0 | 0
C#CCOCCOCCOCCNc1nc(N2CCN(C(=O)[C@H]([C@@H](C)CC)n3cc([C@@H](N)CO)nn3)CC2)nc(N2CCN(C(=O)[C@H](CCCCN)n3cc([C@@H](N)C(C)CC)nn3)CC2)n1 (stereo partly drawn) | 0 | 0 | 0 | 0 | - | -
COCCn1c(=S)[nH]c2ccc(N(C)C)cc2c1=O | 0 | 0 | 0 | 0 | - | -
COC(=O)C1=C(C)NC(C)=C(C(=O)OC)C1C(=O)OCC(=O)Nc1ccc(C(C)=O)cc1 | 0 | 0 | 0 | 75 | 0 | 0
Cn1nc(C(F)(F)F)c(C(=O)Nc2ccc(F)cc2F)c1Cl | 0 | 0 | 0 | 47 | 0 | 0
CCN(CC)CC#CCOC(c1ccccc1)c1ccccc1 | 0 | 0 | 0 | 79 | 0 | 0
CCNc1nc(NCC)n2c(SCC(=O)Nc3ccc(NC(C)=O)cc3)nnc2n1 | - | - | - | 0 | - | - | GRK2 CP2=0;FAM quench SP=0
Cc1cc(Cl)ccc1OC(C)C(=O)OCC(=O)c1ccc[nH]1 (stereo not drawn) | - | - | - | 0 | - | -
COc1ccccc1C(=O)Nc1ccccc1N1CCN(C(=O)c2ccc(Cl)cc2)CC1 | 0 | 0 | 0 | 0 | - | -
CC(Nc1nc(-c2cccc(Br)c2)cs1)c1nc2cc(Cl)c(N3CCCCC3)cc2n1CCOCCO (stereo not drawn) | 0 | 0 | 0 | 0 | 0 | 0
COc1ccc(CNC(=O)c2cc3c(=O)n4cccc(C)c4nc3n(CC3CCCO3)c2=N)cc1 (stereo not drawn) | 0 | 0 | 0 | 0 | 0 | 0
CCCCN=C1CC(C)(C)CC(=O)/C1=C(/O)CCCN1C(=O)c2ccccc2C1=O | 0 | 0 | 0 | 0 | - | -
COCCNC(=O)c1ccccc1N(Cc1ccccc1)S(=O)(=O)c1ccc(C)cc1 | 0 | 0 | 0 | 0 | 0 | 0
CCn1cnc2cc(NCc3ccc(Br)cc3)ccc21 | 0 | 0 | 0 | 44 | 0 | 0
CCOC(=O)Cc1cc(=O)n2[nH]c(C)c(-c3ccc(OC)cc3)c2n1 | 0 | 0 | 0 | 71 | 0 | 0
O=C(O)C1CC(c2ccccc2F)=NO1 (stereo not drawn) | 0 | 0 | 0 | 0 | - | - | GRK2 CP2=0;FAM quench SP=0
O=C(Nc1ccccc1C(=O)O)/C(=C/c1ccc([N+](=O)[O-])cc1)NC(=O)c1ccc(Br)o1 | 0 | 0 | 0 | 80 | 0 | 0
CCC(CC)C(=O)OCC(=O)Nc1ccc(S(=O)(=O)N2CCOCC2)cc1OC | 0 | 0 | 0 | 51 | 0 | 0
CCOC(=O)C(NC(=O)Nc1ccc(F)cc1F)(Oc1ccccc1)C(F)(F)F (stereo not drawn) | 0 | 0 | 0 | 0 | - | -
SMILES | MEKK3 PB1 HTS | MEKK2wt PB1 HTS | MEKK2 mut-MEK5 | GRK2 inh | GRK2 CP1 | FAM quench CP1 | others
CCCN(C(=O)c1cccc(-n2cccc2)c1)c1c(N)n(Cc2ccccc2)c(=O)[nH]c1=O | - | - | - | 0 | 0 | 0 | Aptamer quench 1=37
O=C(NCCN1CCCc2ccccc21)C1CCC(=O)N(CCc2ccccc2)C1 (stereo not drawn) | 0 | 0 | 0 | 0 | - | -
CCOn1c(=O)c(-c2ccc(OC)c(OC)c2)[n+]([O-])c2ccccc21 | 0 | 0 | 0 | 0 | - | -
CN(NC(=O)c1ccc(Cl)cc1Cl)C1=NS(=O)(=O)c2ccccc21 | 0 | 0 | 0 | 0 | - | -
COC(=O)c1cc(Br)c(=O)n(CCN(C(C)C)C(C)C)c1 | 0 | 0 | 0 | 95 | 0 | 0
CCN(CC)S(=O)(=O)c1ccc(C(=O)NCc2cccs2)cc1 | 0 | 0 | 0 | 0 | - | -
Cc1ccc2cccc(N=Cc3c(C)[nH]n(-c4ccccc4)c3=O)c2n1 | 0 | 0 | 0 | 0 | 0 | 0
COCCCn1c(=O)/c(=C\c2ccc(OC(F)F)c(OC)c2)s/c1=C(/C#N)C(N)=O | 0 | 0 | 0 | 0 | - | -
O=C(CSc1nnc(Cc2cccs2)n1C1CC1)NC1CCS(=O)(=O)C1 (stereo not drawn) | - | - | - | 0 | - | -
COC(=O)[C@@H]1C(c2c(OC)cc(OC)cc2OC)=NO[C@H]1C(=O)OC | 0 | 0 | 0 | 0 | - | - | GRK2 CP2=0;FAM quench SP=0
CCOc1ccc(OCCC(=O)N2CCc3cc(OC)c(OC)cc3C2)cc1 | 0 | 0 | 0 | 94 | 0 | 0
CN(C)c1ccc(/C=C2\C(=N)N3N=C(CC(=O)N4CCCC4)SC3=NC2=O)cc1Br | 0 | 0 | 0 | 0 | - | -
Cc1cc(/C=N\NC(=O)COc2cccc3cccnc23)c(C)n1-c1ccc(Br)cc1 | 0 | 0 | 0 | 55 | 0 | 0
C/C(=N\Nc1ccc([N+](=O)[O-])cc1)c1cccc(N)c1 | - | - | - | 0 | - | -
CC(NC(=O)[C@@H](C)NC(=O)[C@@H]1Cc2ccccc2CN1C(=O)OC(C)(C)C)c1ccccc1 (stereo partly drawn) | 0 | 0 | 0 | 0 | - | -
CC(C)Cc1ccc(/C=C/C(=O)N2CCOCC2)cc1 | 0 | 0 | 0 | 0 | - | -
CC(C)Cc1nc2oc3c(NCc4cccnc4)ncnc3c2c2c1CCC2 | 0 | 0 | 0 | 0 | - | -
Cc1c(Cl)cccc1NS(=O)(=O)c1ccc2c(c1)C1C=CCC1C(c1ccc(C(=O)O)cc1)N2 (stereo not drawn) | 0 | 0 | 0 | 52 | 0 | 0
CCC(Oc1ccccc1)C(=O)Nc1nnc(S(=O)(=O)N2CCCCC2)s1 (stereo not drawn) | 0 | 0 | 0 | 0 | - | -
CCN(CC)C(=O)Cc1cc(C(=O)O)c2ccccc2n1 | 0 | 0 | 0 | 0 | 0 | 0
CSc1nc(C)c(C(=O)C[n+]2ccccc2)cc1C#N | 0 | 0 | 0 | 94 | 0 | 0
CC(=O)c1cccc(NC(=O)c2cc(-c3cccs3)on2)c1 | 0 | 0 | 0 | 0 | 0 | 0
COc1ccc(C(=O)NC(Cn2ccnc2)C(C)(C)C)cc1OC1CCN(C(C)C)CC1 (stereo not drawn) | 0 | 0 | 0 | 80 | - | - | GRK2 CP2=0;FAM quench SP=0
Cc1ccccc1-n1c(-c2csc3ccccc23)n[nH]c1=S | 0 | 0 | 0 | 0 | - | -
COc1ccc(Cn2nnnc2CN(Cc2cc3ccc(C)cc3[nH]c2=O)C2CCCC2)cc1 | 0 | 0 | 0 | 0 | - | -
CC(Oc1ccccc1)C(=O)Nc1cccc(F)c1 (stereo not drawn) | 0 | 0 | 0 | 0 | - | -
CC(C)CCNC(=O)C1CCCN(S(=O)(=O)c2ccc(-n3cnnn3)cc2)C1 (stereo not drawn) | 0 | 0 | 0 | 0 | - | -

Source: PubChem BioAssay
